# Data: publication PMC4336329 (PLoS ONE, 2015)
# Among all 310,000 compounds or so, about 14,000 (4.5%) showed an effect of 50% or more. Effects have a minus sign here. The entries come from a sample that favours strong results as a whole.
# Biological target: human ether-à-go-go-related gene (hERG) potassium channel (human, UniProt Q12809)
# Assay: primary screen, population patch clamp on CHO cells stably expressing hERG; higher = less effect of the substance
# 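Also: peak tail current of the secondary pulse compared with the same well before compound.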
# human ether-à-go-go-related gene (hERG) potassium channel, sequence (Q12809 whole entry, looked up): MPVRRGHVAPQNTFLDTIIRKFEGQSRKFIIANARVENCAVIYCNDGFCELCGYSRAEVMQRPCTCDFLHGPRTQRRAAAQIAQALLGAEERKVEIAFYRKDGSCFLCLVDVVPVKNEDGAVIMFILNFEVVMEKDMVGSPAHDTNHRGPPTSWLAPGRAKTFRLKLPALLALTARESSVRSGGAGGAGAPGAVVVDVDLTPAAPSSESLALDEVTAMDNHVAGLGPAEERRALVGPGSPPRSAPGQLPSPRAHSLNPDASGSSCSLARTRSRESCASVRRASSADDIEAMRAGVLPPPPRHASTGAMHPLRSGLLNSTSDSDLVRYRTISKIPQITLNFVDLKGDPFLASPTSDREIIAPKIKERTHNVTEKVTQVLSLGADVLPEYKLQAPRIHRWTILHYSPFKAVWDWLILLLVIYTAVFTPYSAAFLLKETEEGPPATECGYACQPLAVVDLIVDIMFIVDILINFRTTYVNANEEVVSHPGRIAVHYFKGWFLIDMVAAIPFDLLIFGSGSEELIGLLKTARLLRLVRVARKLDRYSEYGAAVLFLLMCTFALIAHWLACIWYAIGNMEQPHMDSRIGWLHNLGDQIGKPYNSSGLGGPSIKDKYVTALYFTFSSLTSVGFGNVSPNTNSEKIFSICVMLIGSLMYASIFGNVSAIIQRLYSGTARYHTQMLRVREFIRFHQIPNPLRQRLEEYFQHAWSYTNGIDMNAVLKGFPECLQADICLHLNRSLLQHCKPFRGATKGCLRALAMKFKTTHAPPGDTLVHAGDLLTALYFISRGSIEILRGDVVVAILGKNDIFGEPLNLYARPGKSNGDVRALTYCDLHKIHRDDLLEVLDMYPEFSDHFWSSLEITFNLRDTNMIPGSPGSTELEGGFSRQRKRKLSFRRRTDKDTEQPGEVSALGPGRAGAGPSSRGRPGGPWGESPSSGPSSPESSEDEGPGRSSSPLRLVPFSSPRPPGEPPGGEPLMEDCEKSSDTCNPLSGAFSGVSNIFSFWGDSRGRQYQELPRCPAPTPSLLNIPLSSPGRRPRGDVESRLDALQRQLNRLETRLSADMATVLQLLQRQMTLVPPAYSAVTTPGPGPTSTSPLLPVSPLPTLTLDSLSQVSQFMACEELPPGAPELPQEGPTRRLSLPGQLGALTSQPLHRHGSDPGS
row,Compound,"hERG current change (%, negative = inhibition) at 10uM"
1,CCOC(=O)/C=C1\SCC(=O)N1CC(=O)NCCOC,-10.2%
2,CC1(c2nnc(-c3ccc(Cl)cc3)o2)CC(c2cccc(Cl)c2)=NO1 (centres unmarked),13.7%
3,Cc1nnc(C)c2c(C)n(Cc3ccc4c(c3)OCO4)c(C)c12,-71.4%
4,O=C(CCn1c(=O)c2cccn2c2cccnc21)N1CCN(c2cccc(Cl)c2)CC1,-58.8%
5,CN1CCN(c2ccc([N+](=O)[O-])cc2C(=O)N2CCCCC2)CC1,-7.66%
6,O=C(Nc1ccccc1F)c1ccc2c(c1)OCO2,15.7%
7,CCCn1c(N)c(C(=O)CN(C)CC(=O)Nc2cccc(F)c2)c(=O)[nH]c1=O,-75.1%
8,O=S(=O)(c1ccccc1)N1CCC(Oc2ccc(-n3cnnn3)cc2)CC1,-74.8%
9,CC1(C)C2CCC13CS(=O)(=O)N[C@@H]3C2 (some centres unmarked),20.5%
10,O=C(CCc1ccncc1)N1CCCC(Nc2ccc(F)cc2)C1 (centres unmarked),-13.9%
11,O=c1cc(CN2CCN(S(=O)(=O)c3ccc4ccccc4c3)CC2)nc2sccn12,-25.2%
12,O=C(c1ccco1)N1CCN(C(=O)c2oc(=O)c3ccccc3c2-c2ccccc2)CC1,-50.7%
13,CCOc1ccc(/C=C(\C)C(=O)c2c(C)cc(C)[nH]c2=O)cc1,5.24%
14,Cc1cc(NC(=O)CSc2ccccn2)no1,11.3%
15,COc1ccc(S(=O)(=O)N2CCN(CCOc3ccc(Br)cc3)CC2)cc1OC,-12.8%
16,COc1ccccc1C(=O)N/C(N)=N/c1nc2ccccc2o1,1.36%
17,Cc1cc(C)[n+](Cc2ccccc2)cc1C(N)=O.[Cl-],16.6%
18,O=C(Nc1ccc(Nc2ccccc2)cc1)c1c(Cl)cccc1Cl,12.3%
19,c1cn(-c2ccc(-c3ccnc4ncnn34)cc2)cn1,-27.2%
20,COc1ccc(S(=O)(=O)Cc2ccc(C(=O)N3CCN(c4cccc(C)c4C)CC3)o2)cc1,-30.6%
21,COc1ccc(C2c3c(ccc4ccccc34)Oc3ncn4nc(-c5ccco5)nc4c32)cc1OC (centres unmarked),-13.4%

row,Compound,"hERG current change (%, negative = inhibition) at 10uM"
1,CCOCCCNC(=O)C(c1ccccc1)N(Cc1cccs1)C(=O)c1ccccc1O (centres unmarked),14.3%
2,COc1cc(C(=O)NCc2ccc(S(N)(=O)=O)cc2)ccc1OCC(=O)Nc1cccc(C(F)(F)F)c1,15.5%
3,CC(C)CCN1CCN(Cc2cccc(C(F)(F)F)c2)CC1CCO (centres unmarked),-55.1%
4,O=C(NNC(=O)c1cccs1)c1ccc(Br)o1,15.8%
5,CC#CCCc1nc2ccccc2c(=O)n1N,15.9%
6,Cc1cccc2sc(N(CCN3CCOCC3)C(=O)CCS(=O)(=O)c3ccccc3)nc12.Cl,-13.3%
7,CN(C)CCCn1c2c(c(SCC(=O)Nc3ccc4c(c3)OCO4)nc1=O)CCCC2,-39.7%
8,O=C(CN1CCCCC1)Nc1ccc(S(=O)(=O)N2CCCCCC2)cc1,-35.5%
9,Cc1ccc(S(=O)(=O)NC(CC(C)C)C(=O)NCC(C)(C)N2CCOCC2)cc1 (centres unmarked),11.6%
10,Cc1ccc(S(=O)(=O)N2CCN(C3CCN(Cc4ccccc4)CC3)CC2)cc1.O=C(O)C(=O)O,-76.6%
11,Cc1noc(C)c1COc1ccccc1C(=O)N1CCN(S(=O)(=O)c2ccccc2F)CC1,-19.2%
12,COc1ccc(Nc2nc(-c3ccccc3)nc3ccccc23)c(OC)c1,-1.67%
13,O=C(CCNS(=O)(=O)c1cccs1)N1CCN(c2cccc(Cl)c2)CC1,-10.3%
14,Cc1ccc2nc(C)n(-c3ccc(F)cc3)c(=O)c2c1,21.3%
15,CCc1ccc(N2CC(C(=O)OCC(=O)c3c(N)n(CC(C)C)c(=O)n(C)c3=O)CC2=O)cc1 (centres unmarked),-7.72%
16,CCC(=O)Nc1ccc2c(c1)nc(CCN1CCN(C)CC1)n2C,29.3%
17,CCn1nc(NS(=O)(=O)c2ccccc2)c2cc3cccc(C)c3nc21,6.7%
18,COc1ccc(S(=O)(=O)Cc2ccc(C(=O)N3CCN(c4ncccn4)CC3)o2)cc1,-16.8%
19,CCN(CC)c1nc(N2CCN(CCO)CC2)nc2ccccc12.Cl,-27.8%
20,O=C(NCc1ccccc1)C1CCCN1S(=O)(=O)c1ccc(Cl)cc1 (centres unmarked),-7.85%
21,O=C(CO/N=C/c1ccc(OC(F)F)cc1)NCc1ccc(F)cc1,-79.2%

row,Compound,"hERG current change (%, negative = inhibition) at 10uM"
1,CC(NC(=O)c1ccco1)C(=O)N1CCN(C(c2ccccc2)c2ccccc2)CC1 (centres unmarked),-15.7%
2,CCC1(CCc2ccncc2)C(=O)NC(=O)NC1=O,-4.69%
3,CC1CCCCC1NC(=O)Cn1cc([N+](=O)[O-])ccc1=O (centres unmarked),7.67%
4,C#CCOc1ccc(/C=C2\SC(=S)N(Cc3cccnc3)C2=O)cc1,15.9%
5,Cc1c(Cl)cccc1NC(=O)C1CCCN(S(C)(=O)=O)C1 (centres unmarked),22%
6,CCCOc1ccc(C(O)(CCC)CCN2CCCCC2)cc1 (centres unmarked),-56.1%
7,CCc1nc(N2CCN(C(=O)c3ccco3)CC2)c2oc3ccccc3c2n1.Cl,-64.8%
8,O=C(COc1ccc(C(=O)c2ccc(F)cc2)cc1)NCc1ccc(F)cc1,4.49%
9,COc1nc(OC)nc(N2CCC(C(=O)NCc3cccs3)CC2)n1,-45%
10,CCOc1ccc(C(=O)Nc2ccc(CN3CCOCC3)cc2)cc1Br,-46.6%
11,COc1ccccc1NC(=O)CSc1nnc(-c2ccoc2C)n1CCc1ccccc1,-64.8%
12,CCOc1ccc(N2CC(O)(c3ccc(F)cc3)[N+]3=C2CCCC3)cc1.[Br-] (centres unmarked),-71.6%
13,CC(=O)Nc1cccc(NC(=O)CSc2nnc3ccc(-c4ccncc4)nn23)c1,-17.8%
14,OCCOCCn1c(C2CCCN2c2nc(-c3ccc(F)cc3)cs2)nc2cc(C(F)(F)F)ccc21 (centres unmarked),-75.1%
15,Clc1ccc(CN2CCCCCCC2)cc1,-33.1%
16,COc1ccccc1/C=C1\SC(=O)N(CC(=O)NCCCn2ccnc2)C1=O,-3.76%
17,Cc1ccccc1C1CC(c2ccc(F)cc2)Nc2nc(N)nn21 (centres unmarked),-27.2%
18,COc1ccccc1NC(=O)CCN1C(=O)C2CC=C(Cl)CC2C1=O (centres unmarked),-2.46%
19,Cc1ccc(-n2c(SCC(=O)Nc3ccc4c(c3)OCO4)nnc2-c2ccoc2C)cc1,-42.2%
20,COC(=O)/C(=C/c1c[nH]c2ccccc12)NC(C)=O,6.31%
21,Cc1ccc(NC(=S)NC2CC3CCCC(C2)N3Cc2ccco2)cc1 (centres unmarked),-52.8%

row,Compound,"hERG current change (%, negative = inhibition) at 10uM"
1,CC(=O)c1ccc(NC(=O)CN2CCC(NC(=O)C3CCCCC3)CC2)cc1,-6.72%
2,CCN(C(=O)COc1ccccc1)C1CCCCC1,7.42%
3,CC(C)c1ccc(C(=O)NCCCN2CCN(CCCNC(=O)c3ccc(C(C)C)cc3)CC2)cc1,-84.3%
4,CCc1ccc(OCC(=O)O/N=C(\N)c2ccncc2)c(Br)c1,10.2%
5,O=C(CCn1nc(-c2ccc(Cl)cc2)ccc1=O)N1CCC2(CC1)OCCO2,-39.8%
6,CC(C)Cn1c(N)c(C(=O)COC(=O)[C@H](C)NC(=O)c2ccccc2Cl)c(=O)n(C)c1=O,-53.1%
7,Clc1ccccc1N1CCN(Cc2c[nH]c3ccccc23)CC1,-35.6%
8,COc1ccc(-c2cc(C(=O)N3CCN(c4ccccc4OC)CC3)no2)cc1OC,-0.868%
9,CC(=O)Nc1nc(C)c(-c2nc3ccc([N+](=O)[O-])cc3[nH]2)s1,13.9%
10,CCNC(=S)NC1CC2CCC(C1)N2Cc1ccccc1 (centres unmarked),-20.3%
11,COC(=O)c1ccc(-c2nc(CN3CCN(Cc4cccc(C)c4)CC3)c(C)o2)cc1,-25.3%
12,COC(=O)c1ccc(N2CCCCC2)c(NC(=O)c2ccco2)c1,-45.8%
13,COc1ccccc1N1CCN(Cc2ccccc2)CC1.O=C(O)C(=O)O,-7.21%
14,O=[N+]([O-])c1cccc(NNS(=O)(=O)c2ccccc2F)c1,-29.4%
15,COc1ccc(OCC(=O)N2CCN(C3CCC(c4ccccc4)CC3)CC2)cc1 (centres unmarked),-54.4%
16,c1ccc2c(CN3CCCCC3)c[nH]c2c1,-38%
17,COc1ccc(N2CCCC2=N)c(OC)c1.Cl,12.7%
18,CCCN1C(=O)/C(=c2\sc3nc(=O)c(Cc4ccc(C)cc4)nn3c2=O)c2ccccc21,21.2%
19,CCC(C)[C@H](NC(=O)N1CCCCCC1)C(=O)OC (some centres unmarked),5.25%
20,O=C(CN1CCN(S(=O)(=O)c2ccc(F)c(Cl)c2)CC1)N1CCNC1=O,-1.79%
